From PubChem BioAssay (NCI) come the findings set out here.

A short description of experiment [1]: NCI Yeast Anticancer Drug Screen. Data for the rad50 strain (AID 155).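 Further: 0% = growth of vehicle-only cultures of the same strain.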 As to conditions: S. cerevisiae rad50 strain growth inhibition, stronger effect = higher value. In outline:
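Cells are treated with compound, grown, and their growth is then scored against vehicle-only cultures of the same repair-deficient yeast strain.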

Experiment [2] is described as follows: NCI Yeast Anticancer Drug Screen. Data for the mec2-1 strain (AID 157). As to conditions: S. cerevisiae mec2-1 strain, stronger effect = higher value. In outline: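 Using mec2-1 yeast: add compound, measure growth, express inhibition versus vehicle-treated cultures.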
A short description of experiment [3]: NCI Yeast Anticancer Drug Screen. Data for the sgs1 mgt1 strain (AID 161).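 Further: 0% = growth of cultures given vehicle only.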 The following applies: S. cerevisiae sgs1 mgt1 strain, stronger effect = higher value. In outline:
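Percent growth inhibition was derived by comparing compound-exposed mutant yeast with vehicle-exposed cultures. The strain carries alterations in DNA damage repair.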

Experiment [4] is described as follows: NCI Yeast Anticancer Drug Screen. Data for the cln2 rad14 strain (AID 165).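 Further: 0% = growth equal to vehicle treated cultures.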 The following applies: S. cerevisiae cln2 rad14 strain, stronger effect = higher value. In outline:
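Yeast strain cln2 rad14, bearing defects in cell cycle control and DNA repair, serves as the test system; values reflect growth inhibition compared with vehicle.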

Experiment [5] in a line: NCI Yeast Anticancer Drug Screen. Data for the bub3 strain (AID 167). As to conditions: S. cerevisiae bub3 mutant strain, stronger effect = higher value. In outline: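 Part of a panel of yeast mutants defective in DNA damage repair or cell cycle regulation. Each strain is grown with compound, and inhibition is calculated relative to solvent-treated cultures.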
Experiment [6] can be described thus: NCI Yeast Anticancer Drug Screen. Data for the mlh1 rad18 strain (AID 175). As to conditions: S. cerevisiae mlh1 rad18 strain growth inhibition, stronger effect = higher value. In outline: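 Steps: expose repair-defective yeast to compound; measure growth; express inhibition against vehicle-treated controls.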
Where [7] appears, read: at 5.0 µM (retest, dose inferred, filed as 0.5).
Where [8] appears, read: at 50.0 µM (retest, dose inferred, filed as 5.0).

This is part of a sample that, as a whole, favours compounds with a hit. Of some 79,000 tested, about 15% had one in any assay. Unmarked numbers belong to inactive results. Calls of active or inactive are those of the source. No stated cut-off is given here; in the data, active means growth inhibition above about 70%; inactive means the rest.

Take `CCCC(C1=C(O)CC(C)CC1=O)C1=C(O)CC(C)CC1=O` (stereo not given): the growth inhibition in experiment [1] (setting [7]) was -6%; in experiment [1] (setting [8]), -2%; in experiment [1] (at 50.0 µM), -8.7%; in experiment [2] (setting [7]) it was -5%; in experiment [2] (setting [8]) it was -4%; in experiment [2] (at 50.0 µM), 0.4%. Besides, the growth inhibition in experiment [3] (setting [7]) is -4%; in experiment [3] (setting [8]) it was 8%; in experiment [3] (at 50.0 µM), -5.6%; in experiment [4] (setting [7]), -34%; in experiment [4] (setting [8]), 23%; in experiment [4] (at 50.0 µM) it was -24.4%. In addition, the growth inhibition in experiment [5] (setting [7]) is -6%; in experiment [5] (setting [8]), 19%; in experiment [5] (at 50.0 µM), -7.2%; in experiment [6] (setting [7]) it was 4%; in experiment [6] (setting [8]), 28%; in experiment [6] (at 50.0 µM) it was 0.45%.

As for `CC(=O)NC1=C(Nc2ccc(-c3ccc(NC4=C(NC(C)=O)C(=O)c5ccccc5C4=O)cc3)cc2)C(=O)c2ccccc2C1=O`, the growth inhibition in experiment [1] (setting [7]) is 99% (active); in experiment [1] (setting [8]), 98% (active); in experiment [1] (at 50.0 µM), 99.2% (active); in experiment [2] (setting [7]), 100% (active); in experiment [2] (setting [8]), 99% (active); in experiment [2] (at 50.0 µM) it was 99.5% (active). The growth inhibition in experiment [3] (setting [7]) is 100% (active); in experiment [3] (setting [8]), 99% (active); in experiment [3] (at 50.0 µM), 99.5% (active); in experiment [4] (setting [7]), 99% (active); in experiment [4] (setting [8]) it was 98% (active); in experiment [4] (at 50.0 µM), 99.1% (active). Further, the growth inhibition was 99% (active) in experiment [5] (setting [7]); 99% (active) in experiment [5] (setting [8]); 98.7% (active) in experiment [5] (at 50.0 µM); 99% (active) in experiment [6] (setting [7]); 99% (active) in experiment [6] (setting [8]); 99.3% (active) in experiment [6] (at 50.0 µM).

As to `CC(C)SC(=S)Nc1cc(C(F)(F)F)ccc1Cl`, the growth inhibition in experiment [1] (setting [7]) is -2%; in experiment [1] (setting [8]), 99% (active); in experiment [1] (at 50.0 µM) it was 99.5% (active); in experiment [2] (setting [7]), 2%; in experiment [2] (setting [8]) it was 98% (active); in experiment [2] (at 50.0 µM) it was 99.7% (active). For the same compound, the growth inhibition in experiment [3] (setting [7]) was 0%; in experiment [3] (setting [8]) it was 100% (active); in experiment [3] (at 50.0 µM), 99.6% (active); in experiment [4] (setting [7]), -15%; in experiment [4] (setting [8]) it was 98% (active); in experiment [4] (at 50.0 µM), 99.4% (active). The growth inhibition in experiment [5] (setting [7]) is 2%; in experiment [5] (setting [8]), 91% (active); in experiment [5] (at 50.0 µM), 99.5% (active); in experiment [6] (setting [7]) it was 0%; in experiment [6] (setting [8]), 97% (active); in experiment [6] (at 50.0 µM) it was 99.5% (active).

Turning to `Cc1cc(N=Nc2ccccc2)ccc1O`, the growth inhibition is -13% in experiment [1] (setting [7]); 99% (active) in experiment [1] (setting [8]); 99.4% (active) in experiment [1] (at 50.0 µM); -11% in experiment [2] (setting [7]); 100% (active) in experiment [2] (setting [8]); 99.5% (active) in experiment [2] (at 50.0 µM). The growth inhibition in experiment [3] (setting [7]) was -2%; in experiment [3] (setting [8]) it was 100% (active); in experiment [3] (at 50.0 µM), 99.5% (active); in experiment [4] (setting [7]), -31%; in experiment [4] (setting [8]) it was 99% (active); in experiment [4] (at 50.0 µM), 99.3% (active). Further, the growth inhibition in experiment [5] (setting [7]) was 6%; in experiment [5] (setting [8]) it was 99% (active); in experiment [5] (at 50.0 µM), 99.3% (active); in experiment [6] (setting [7]), -8%; in experiment [6] (setting [8]) it was 99% (active); in experiment [6] (at 50.0 µM), 99.3% (active).

In the case of `O=C(C#CC(=O)[O][Sn]([c]1ccccc1)([c]1ccccc1)[c]1ccccc1)[O][Sn]([c]1ccccc1)([c]1ccccc1)[c]1ccccc1`, the growth inhibition is 99% (active) in experiment [1] (setting [7]); 99% (active) in experiment [1] (setting [8]); 99.1% (active) in experiment [1] (at 50.0 µM); 100% (active) in experiment [2] (setting [7]); 99% (active) in experiment [2] (setting [8]); 99.5% (active) in experiment [2] (at 50.0 µM). In addition, the growth inhibition was 100% (active) in experiment [3] (setting [7]); 99% (active) in experiment [3] (setting [8]); 99.5% (active) in experiment [3] (at 50.0 µM); 99% (active) in experiment [4] (setting [7]); 99% (active) in experiment [4] (setting [8]); 98.4% (active) in experiment [4] (at 50.0 µM). The growth inhibition was 99% (active) in experiment [5] (setting [7]); 99% (active) in experiment [5] (setting [8]); 99% (active) in experiment [5] (at 50.0 µM); 99% (active) in experiment [6] (setting [7]); 99% (active) in experiment [6] (setting [8]); 99.2% (active) in experiment [6] (at 50.0 µM).

Take `CCCCCCCCCCCCCCCCS(=O)(=O)Cl`: the growth inhibition in experiment [1] (setting [7]) was 40%; in experiment [1] (setting [8]), 96% (active); in experiment [1] (at 50.0 µM) it was 61.5%; in experiment [2] (setting [7]) it was 46%; in experiment [2] (setting [8]) it was 98% (active); in experiment [2] (at 50.0 µM), 32.2%. Also, the growth inhibition was 57% in experiment [3] (setting [7]); 77% (active) in experiment [3] (setting [8]); 59.8% in experiment [3] (at 50.0 µM); 31% in experiment [4] (setting [7]); 73% (active) in experiment [4] (setting [8]); -6.35% in experiment [4] (at 50.0 µM). Moreover, the growth inhibition is 69% in experiment [5] (setting [7]); 78% (active) in experiment [5] (setting [8]); 46.7% in experiment [5] (at 50.0 µM); 43% in experiment [6] (setting [7]); 99% (active) in experiment [6] (setting [8]); 53.8% in experiment [6] (at 50.0 µM).

On to `CCN(CC)CCOC(=O)Nc1cc(Cl)cc(Cl)c1`, for which the growth inhibition in experiment [1] (setting [7]) is 50%; in experiment [1] (setting [8]), 68%; in experiment [1] (at 50.0 µM), 71% (active); in experiment [2] (setting [7]) it was 37%; in experiment [2] (setting [8]) it was 60%; in experiment [2] (at 50.0 µM), 47.1%. Besides, the growth inhibition was 52% in experiment [3] (setting [7]); 87% (active) in experiment [3] (setting [8]); 68.5% in experiment [3] (at 50.0 µM); 36% in experiment [4] (setting [7]); 62% in experiment [4] (setting [8]); 58.2% in experiment [4] (at 50.0 µM). The growth inhibition in experiment [5] (setting [7]) was 47%; in experiment [5] (setting [8]), 69%; in experiment [5] (at 50.0 µM) it was 61.2%; in experiment [6] (setting [7]), 59%; in experiment [6] (setting [8]), 86% (active); in experiment [6] (at 50.0 µM) it was 54.8%.

On to `CCCCOCN(CC(CC)CCCC)CC(CC)CCCC` (stereo not given), for which the growth inhibition was 4% in experiment [1] (setting [7]); 15% in experiment [1] (setting [8]); 26% in experiment [1] (at 50.0 µM); 3% in experiment [2] (setting [7]); 14% in experiment [2] (setting [8]); 12.8% in experiment [2] (at 50.0 µM). For the same compound, the growth inhibition in experiment [3] (setting [7]) is 1%; in experiment [3] (setting [8]), 29%; in experiment [3] (at 50.0 µM), 73.4% (active); in experiment [4] (setting [7]), 4%; in experiment [4] (setting [8]), 10%; in experiment [4] (at 50.0 µM), 5.3%. The growth inhibition is 1% in experiment [5] (setting [7]); 20% in experiment [5] (setting [8]); 18.9% in experiment [5] (at 50.0 µM); -4% in experiment [6] (setting [7]); 37% in experiment [6] (setting [8]); 52.1% in experiment [6] (at 50.0 µM).

Regarding `Cc1ccc(N=Nc2ccc(N)c3ccccc23)c(S(N)(=O)=O)c1`, the growth inhibition in experiment [1] (setting [7]) is -4%; in experiment [1] (setting [8]) it was 38%; in experiment [1] (at 50.0 µM) it was 27.1%; in experiment [2] (setting [7]), 0%; in experiment [2] (setting [8]), 24%; in experiment [2] (at 50.0 µM), 1.95%. Also, the growth inhibition in experiment [3] (setting [7]) is -1%; in experiment [3] (setting [8]), 51%; in experiment [3] (at 50.0 µM), 44.9%; in experiment [4] (setting [7]), -2%; in experiment [4] (setting [8]), 29%; in experiment [4] (at 50.0 µM), 70.8% (active). Moreover, the growth inhibition in experiment [5] (setting [7]) is -6%; in experiment [5] (setting [8]), 61%; in experiment [5] (at 50.0 µM), 22.2%; in experiment [6] (setting [7]), 0%; in experiment [6] (setting [8]), 61%; in experiment [6] (at 50.0 µM) it was 13.1%.

Take `Ic1ccc2c(c1)N(c1ccccc1)c1cc(N=c3ccc4nc5ccc(I)cc5n(-c5ccccc5)c-4c3)ccc1N2`: the growth inhibition in experiment [1] (setting [7]) was -3%; in experiment [1] (setting [8]) it was 15%; in experiment [1] (at 50.0 µM) it was 81.5% (active); in experiment [2] (setting [7]), 12%; in experiment [2] (setting [8]), 4%; in experiment [2] (at 50.0 µM), 93.6% (active). The growth inhibition is -4% in experiment [3] (setting [7]); -13% in experiment [3] (setting [8]); 76% (active) in experiment [3] (at 50.0 µM); 1% in experiment [4] (setting [7]); 29% in experiment [4] (setting [8]); 91.8% (active) in experiment [4] (at 50.0 µM). In addition, the growth inhibition in experiment [5] (setting [7]) was -8%; in experiment [5] (setting [8]), 11%; in experiment [5] (at 50.0 µM) it was 97.3% (active); in experiment [6] (setting [7]) it was -7%; in experiment [6] (setting [8]), 18%; in experiment [6] (at 50.0 µM) it was 93.9% (active).
